According to PubChem BioAssay (NCATS):
Records with an inconclusive call do not appear. Activity calls are given as the source filed them. Calls come from the whole dose curve; as a rule, active = well fitted cell-killing curve with a large enough effect; inconclusive = small, poorly fitted or top-dose-only effect, or effect the other way; inactive = flat fitted curve, though single readings scatter.

What was measured:
Assay in all cases: Primary qHTS to identify gynecologic anti-cancer compounds using libraries of approved drugs and bioactive compounds (AID 1345084); note: nearly all actives have a fitted effect of over 55% in size
C33A = settings: Gynecologic cancer cell panel viability, ATPlite luminescence, 48 h; series mostly up to 57.5 µM
Summary of the method: (§1)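 Luminescence from the ATPlite ATP-monitoring reagent indicates viable cell number; lower signal means cytotoxicity. Cells received compound 16 h after seeding and were exposed for 48 h across five concentrations.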

CAOV3 = settings: Gynecologic cancer cell panel viability, ATPlite luminescence, 48 h; series mostly up to 57.5 µM
Summary of the method: as §1

CASKI = settings: Gynecologic cancer cell panel viability, ATPlite luminescence, 48 h; series mostly up to 57.5 µM
Summary of the method: as §1

Es-2 = settings: Gynecologic cancer cell panel viability, ATPlite luminescence, 48 h; series mostly up to 57.5 µM
Summary of the method: as §1

HeLa = settings: Gynecologic cancer cell panel viability, ATPlite luminescence, 48 h; series mostly up to 57.5 µM
Summary of the method: as §1

Hek293T = settings: Gynecologic cancer cell panel viability, ATPlite luminescence, 48 h, control line for the selectivity index; series mostly up to 57.5 µM
Summary of the method: as §1

JEG-3 = settings: Gynecologic cancer cell panel viability, ATPlite luminescence, 48 h; series mostly up to 57.5 µM
Summary of the method: as §1

OV90 = settings: Gynecologic cancer cell panel viability, ATPlite luminescence, 48 h; series mostly up to 57.5 µM
Summary of the method: as §1

PA-1 = settings: Gynecologic cancer cell panel viability, ATPlite luminescence, 48 h; series mostly up to 57.5 µM
Summary of the method: as §1

Tov-21-G = settings: Gynecologic cancer cell panel viability, ATPlite luminescence, 48 h; series mostly up to 57.5 µM
Summary of the method: as §1

Tov112D = settings: Gynecologic cancer cell panel viability, ATPlite luminescence, 48 h; series mostly up to 57.5 µM
Summary of the method: as §1
% is set by controls: 0 for no effect and ±100 for the full control effect.

C=CC(C)(CC/C=C(\C)C(=O)OC)OC1OC(COC(=O)CC(C)(O)CC(=O)O)C(O)C(O)C1O (stereo not given)
inactive: Potency (C33A) | Potency (CAOV3) | outcome (CASKI) | Potency (Es-2) | Potency (HeLa) | Potency (Hek293T) | Potency (JEG-3) | Potency (OV90) | Potency (PA-1) | Potency (Tov-21-G) | Potency (Tov112D)

C[C@@H]1CCC2C(C)(C)[C@H](O)[C@H](O)C[C@]2(C)[C@@]12Cc1c(O)cc3c(c1O2)CN(CCCC(=O)O)C3=O (stereo not given in full)
inactive: Potency (C33A) | Potency (CAOV3) | outcome (CASKI) | Potency (Es-2) | Potency (HeLa) | Potency (Hek293T) | Potency (JEG-3) | Potency (OV90) | Potency (PA-1) | Potency (Tov-21-G) | Potency (Tov112D)

C/C=C/C=C/C=C/C(=O)O[C@@H]1[C@@H](OC)C2=C(C(=O)N(C(CCC(=O)O)C(=O)O)C2)[C@@]2(C)CCCC(C)(C)[C@H]12 (stereo not given in full)
inactive: Potency (C33A) | Potency (CAOV3) | outcome (CASKI) | Potency (Es-2) | Potency (HeLa) | Potency (Hek293T) | Potency (JEG-3) | Potency (OV90) | Potency (PA-1) | Potency (Tov-21-G) | Potency (Tov112D)

CC1(C)CC[C@]2(C(=O)OC3OC(CO)C(O)C(O)C3O)CC[C@]3(C)C(=CCC4[C@@]5(C)C[C@@H](O)[C@H](OC6OC(C(=O)O)C(O)C(O)C6O)C(C)(C)C5CC[C@]43C)[C@@H]2C1 (stereo not given in full)
inactive: activity change, negative = cytotoxicity (C33A) 5.49% [at 11.6 µM] | activity change, negative = cytotoxicity (CAOV3) -8.39% [at 11.6 µM] | activity change, negative = cytotoxicity (CASKI) 3.29% [at 11.6 µM] | activity change, negative = cytotoxicity (Es-2) -0.905% [at 11.6 µM] | activity change, negative = cytotoxicity (HeLa) 5.76% [at 11.6 µM] | activity change, negative = cytotoxicity (Hek293T) -2.17% [at 11.6 µM] | activity change, negative = cytotoxicity (JEG-3) 17.5% [at 11.6 µM] | activity change, negative = cytotoxicity (OV90) 1.98% [at 11.6 µM] | activity change, negative = cytotoxicity (PA-1) 4.09% [at 11.6 µM] | activity change, negative = cytotoxicity (Tov-21-G) 3.24% [at 11.6 µM] | activity change, negative = cytotoxicity (Tov112D) 0.489% [at 11.6 µM]

CC1CCCCCCCc2cc(O)cc(O)c2C(=O)O1 (stereo not given)
inactive: Potency (C33A) | Potency (CAOV3) | outcome (CASKI) | Potency (Es-2) | Potency (HeLa) | Potency (Hek293T) | Potency (JEG-3) | Potency (OV90) | Potency (PA-1) | Potency (Tov-21-G) | Potency (Tov112D)

CC(C)[C@](O)(c1ccc2cc(OC(F)F)c(OC(F)F)cc2c1)c1cn[nH]n1
inactive: Potency (C33A) | Potency (CAOV3) | outcome (CASKI) | Potency (Es-2) | Potency (HeLa) | Potency (Hek293T) | Potency (JEG-3) | Potency (OV90) | Potency (PA-1) | Potency (Tov-21-G) | Potency (Tov112D)

CC1(C)CC[C@]2(C(=O)O)CC[C@]3(C)C(=CCC4[C@@]5(C)C[C@@H](O)[C@H](O)[C@@](C)(CO)C5[C@H](O)C[C@]43C)[C@@H]2C1 (stereo not given in full)
inactive: Potency (C33A) | Potency (CAOV3) | outcome (CASKI) | Potency (Es-2) | Potency (HeLa) | Potency (Hek293T) | Potency (JEG-3) | Potency (OV90) | Potency (PA-1) | Potency (Tov-21-G) | Potency (Tov112D)

COc1cc2c(c(O)c1OC/C=C(\C)CC/C=C(/C)CCC=C(C)C)CN(C(CCC(=O)O)C(=O)O)C2=O (stereo not given)
inactive: Potency (C33A) | Potency (CAOV3) | outcome (CASKI) | Potency (Es-2) | Potency (HeLa) | Potency (Hek293T) | Potency (JEG-3) | Potency (OV90) | Potency (PA-1) | Potency (Tov-21-G) | Potency (Tov112D)

NC(=O)NCCCC(NC(=O)Cc1ccccc1)C(=O)O (stereo not given)
inactive: Potency (C33A) | Potency (CAOV3) | outcome (CASKI) | Potency (Es-2) | Potency (HeLa) | Potency (Hek293T) | Potency (JEG-3) | Potency (OV90) | Potency (PA-1) | Potency (Tov-21-G) | Potency (Tov112D)

CC1=C2C[C@@]3(C)C(CCC[C@@H]3C)C(O)C2(O)OC1=O (stereo not given in full)
inactive: Potency (C33A) | Potency (CAOV3) | outcome (CASKI) | Potency (Es-2) | Potency (HeLa) | Potency (Hek293T) | Potency (JEG-3) | Potency (OV90) | Potency (PA-1) | Potency (Tov-21-G) | Potency (Tov112D)

C[C@@H]1[C@H]2[C@H](O[C@@H]3O[C@H](CO)[C@@H](O)[C@H](O)[C@H]3O)OC=C(C(=O)O)[C@H]2C[C@@H]1OC(=O)/C=C/c1ccc(O)cc1
inactive: Potency (C33A) | Potency (CAOV3) | outcome (CASKI) | Potency (Es-2) | Potency (HeLa) | Potency (Hek293T) | Potency (JEG-3) | Potency (OV90) | Potency (PA-1) | Potency (Tov-21-G) | Potency (Tov112D)

C[C@@H]1O[C@@H](O[C@H]2[C@H](O)[C@@H](O)[C@H](OC(=O)[C@]34CCC(C)(C)C[C@H]3C3=CCC5[C@@]6(C)CC[C@H](O[C@@H]7O[C@H](C(=O)O)[C@@H](O)[C@H](O)[C@H]7O)C(C)(C)C6CC[C@@]5(C)[C@]3(C)CC4)O[C@@H]2CO)[C@H](O)[C@H](O)[C@H]1O (stereo not given in full)
inactive: activity change, negative = cytotoxicity (C33A) -8.12% [at 11.6 µM] | activity change, negative = cytotoxicity (CAOV3) -25.2% [at 11.6 µM] | activity change, negative = cytotoxicity (CASKI) 5.01% [at 11.6 µM] | activity change, negative = cytotoxicity (Es-2) -1.51% [at 11.6 µM] | activity change, negative = cytotoxicity (HeLa) -21.7% [at 11.6 µM] | activity change, negative = cytotoxicity (Hek293T) 10.3% [at 11.6 µM] | activity change, negative = cytotoxicity (JEG-3) -2.05% [at 11.6 µM] | activity change, negative = cytotoxicity (OV90) -2.03% [at 11.6 µM] | activity change, negative = cytotoxicity (PA-1) -21.3% [at 11.6 µM] | activity change, negative = cytotoxicity (Tov-21-G) -3.13% [at 11.6 µM] | activity change, negative = cytotoxicity (Tov112D) -16.2% [at 11.6 µM]

O=C(/C=C/c1ccccc1)OC[C@H]1O[C@@H](OC(=O)c2cc(O)c(O)c(O)c2)[C@H](O)[C@@H](O)[C@@H]1O
inactive: Potency (C33A) | Potency (CAOV3) | outcome (CASKI) | Potency (Es-2) | Potency (HeLa) | Potency (Hek293T) | Potency (JEG-3) | Potency (OV90) | Potency (PA-1) | Potency (Tov-21-G) | Potency (Tov112D)

CC1(C)CC[C@]2(C(=O)O)CC[C@]3(C)C(=CCC4[C@@]5(C)CC[C@H](O[C@H]6O[C@H](C(=O)O)[C@@H](O)[C@H](O[C@@H]7O[C@H](CO)[C@H](O)[C@H](O)[C@H]7O)[C@H]6O)C(C)(C)C5CC[C@]43C)[C@@H]2C1 (stereo not given in full)
inactive: activity change, negative = cytotoxicity (C33A) 17.4% [at 11.6 µM] | activity change, negative = cytotoxicity (CAOV3) 23.8% [at 11.6 µM] | activity change, negative = cytotoxicity (CASKI) 10.6% [at 11.6 µM] | activity change, negative = cytotoxicity (Es-2) 0.636% [at 11.6 µM] | activity change, negative = cytotoxicity (HeLa) -3.8% [at 11.6 µM] | activity change, negative = cytotoxicity (Hek293T) 18.4% [at 11.6 µM] | activity change, negative = cytotoxicity (JEG-3) -1.28% [at 11.6 µM] | activity change, negative = cytotoxicity (OV90) -6.58% [at 11.6 µM] | activity change, negative = cytotoxicity (PA-1) 2% [at 11.6 µM] | activity change, negative = cytotoxicity (Tov-21-G) 6.29% [at 11.6 µM] | activity change, negative = cytotoxicity (Tov112D) -0.0817% [at 11.6 µM]

COc1cccc(CNc2ccc(S(=O)(=O)Nc3nc4ccccc4s3)cc2)c1O
inactive: Potency (C33A) | Potency (CAOV3) | outcome (CASKI) | Potency (Es-2) | Potency (HeLa) | Potency (Hek293T) | Potency (JEG-3) | Potency (OV90) | Potency (PA-1) | Potency (Tov-21-G) | Potency (Tov112D)
